# Assay outcomes deposited in PubChem BioAssay by Broad Institute.
# LGR2 inh: inhibitors of bursicon-induced Drosophila LGR2 receptor cAMP signaling; HEK293 LGR2, CRE-luciferase, bursicon-stimulated, 4 h; inhibition, % at 9.99 µM; hit rate 0.35% among 380,000; AID 720647;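 active = drop in luminescence signal, shown as inhibition above about 50% in the replicate tests, limit read from the data, passing the limit was not always enough; inconclusive = probably only some replicates passing the limit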;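 also: agonist challenge used bursicon conditioned medium at about half maximal strength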
# Ecoli rRNA inh: inhibits bacterial ribosomal RNA function over humanized ribosomes; E. coli WT GFP vs humanized-ribosome RFP mutants, fluorescence, 24 h; active compounds read low; DMSO median 0, no signal -100; GFP signal change (wild-type ribosome), % (test concentration not listed); hit rate 1.6% among 350,000; AID 720706;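 active = significant combined selectivity score with lowered wild-type GFP, culture density cut under 30%, mutant RFP and density less affected; inactive = any of these conditions unmet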
# EWS-Fli block: inhibitors of EWS/Fli oncoprotein transcriptional activity | A673 NR0B1-luciferase reporter, viability-normalised | inhibition, % at 12.6 µM | hit rate 0.67% among 350,000 | AID 651661;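 active = mean inhibition of at least 50% after viability correction, with every replicate also passing that limit; inconclusive = mean reaches 50% but only one of two replicates passes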;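 also: firefly luciferase signal divided by Alamar Blue viability fluorescence both relative to DMSO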
# SIRT5 inh: blocks human SIRT5 desuccinylation of peptide. Purified SirT5, succinyl-peptide AMC, trypsin-coupled fluorescence. inhibition, % at 15 µM. hit rate 1.1% among 330,000; in the data active = inhibition above about 15%; inconclusive = no clear call, values can overlap the other calls
# Target sequence (Q9NXA8 whole entry, looked up): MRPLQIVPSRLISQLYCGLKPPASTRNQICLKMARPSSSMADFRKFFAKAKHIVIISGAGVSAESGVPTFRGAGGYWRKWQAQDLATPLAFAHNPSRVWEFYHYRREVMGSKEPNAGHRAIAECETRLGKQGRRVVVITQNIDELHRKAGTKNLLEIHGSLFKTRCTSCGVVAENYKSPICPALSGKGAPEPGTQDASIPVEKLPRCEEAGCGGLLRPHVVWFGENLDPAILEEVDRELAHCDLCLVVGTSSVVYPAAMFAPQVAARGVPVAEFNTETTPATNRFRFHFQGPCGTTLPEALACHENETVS
# PAX8 reporter: PAX8 transcriptional activity inhibition. RMG-I TPO-luciferase reporter, SteadyGlo, 24 h. inhibition, % at 12.6 µM. hit rate 1.2% among 360,000;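 active = mean replicate inhibition at least 60% with every replicate also reaching 60%; inconclusive = only one of the two criteria is met; inactive = mean below 60% and not all replicates reaching 60%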;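 also: luciferase light reporting Pax8 driven TPO promoter activity; plate controls were median of neutral control wells for no effect and mitoxantrone controls for full effect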
# PGC1a acetyl inh: PGC1a acetylation modulation, inhibitor mode; U2OS PGC1a acetylation, AlphaScreen anti-acetyl-lysine; with virally co-expressed GCN5 acetyltransferase; inhibition, % at 15.6 µM; hit rate 0.17% among 350,000;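 active = every replicate shows inhibition of at least 40%; inconclusive = mean inhibition at least 40% but some replicate below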;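 also: 0% = neutral control wells and 100% = positive control wells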
# AID977621: growth inhibition of wild-type GFP E. coli, dose response, H69 mutant RFP, cherry-pick. E. coli wild-type GFP strain growth, fluorescence, 24 h. 1,900 tested, under 10 active. shares compounds with Ecoli rRNA inh. activity change, negative = inhibition at 50 µM. AID 977621;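 active = Wild-type ribosome reporter drop at least double the humanized mutant ribosome reporter drop, growth loss under a set limit; inconclusive = no clear call, values can overlap the other calls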;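 also: wild-type GFP and H69 mutant RFP strains grown together 50/50 in each well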
# AID977628: growth of wild-type and h24-humanized E. coli strains – h24 mutant RFP vs wild-type GFP, cherry-pick, dose response | shares compounds with Ecoli rRNA inh | activity change, negative = inhibition at 50 µM | 1,900 tested, under 10 active | E. coli WT GFP strain growth, fluorescence, 24 h;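 active = compound lowering the normal-ribosome reporter at least twice as much as the humanized-ribosome reporter, growth loss under a set limit; inconclusive = no clear call, values can overlap the other calls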;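 also: wild-type GFP and h24 humanized RFP strains co-cultured 1 to 1 per well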
# Active calls of the source: *; ? = inconclusive; · = no result shown. Only some compounds are listed: those with a hit (about 3.4% of all), similar ones and a draw of the others.
SMILES,LGR2 inh,Ecoli rRNA inh,EWS-Fli block,SIRT5 inh,PAX8 reporter,PGC1a acetyl inh,AID977621,AID977628
OCCN(Cc1ccccc1)Cc1ccc(F)c(F)c1,14,-23*,1,0,·,-13,-11,-9.4
C[C@@H]1CCCCO[C@H](CN(C)C(=O)CCCN(C)C)[C@H](C)CN([C@H](C)CO)C(=O)c2cc(NC(=O)Nc3cccc4ccccc34)ccc2O1,7,2,-2,5,7,2,·,?
CCc1cccc(NC(=O)CN(C)S(=O)(=O)c2cccc3cccnc23)c1,-7,-20*,-5,-8,31,4,-7.7,-8.1
Cc1ccccc1-n1c([C@@H]2C[C@H]2c2ccccc2)n[nH]c1=S,2,-28*,4,-3,-4,11,-18,-4.5
C[C@@H](NC(=O)C[C@H]1C[C@H]2c3cc(NC(=O)CN(C)C)ccc3O[C@H]2[C@H](CO)O1)c1ccccc1,11,0,3,9,9,7,·,·
O=C(Nc1cc(F)ccc1F)N[C@H]1CC[C@@H](CCn2cc(C3CC3)nn2)O[C@@H]1CO,-7,0,2,-1,-4,17,·,·
O=C(C[C@H]1C[C@@H]2c3cc(NC(=O)Nc4ccccc4)ccc3O[C@@H]2[C@@H](CO)O1)NC1CCCCC1,10,-11,11,2,4,-1,·,·
CC(CCc1ccccc1)NC(=O)CNC(=O)COc1ccccc1 (centres undefined),7,-14*,-1,-1,5,-1,-15,·
C[C@H]1CN([C@@H](C)CO)C(=O)c2cc(C#CCc3ccccc3)cnc2O[C@H]1CN(C)Cc1cccc(F)c1,10,-6,19,-1,·,·,·,·
C=CCC[C@H](CCCCC)OC(=O)/C=C/[C@H](O)[C@@H](O)C[C@H](O)CC=C,-1,0,7,2,-15,·,·,·
CS(=O)(=O)c1ccc(Cl)c(NC(=O)COC(=O)c2c(Cl)cccc2Cl)c1,14,-26*,2,-5,11,-5,-5.1,-7.1
COCC(=O)N1CC2(C1)CN(Cc1cccc(OC)c1)[C@H](CO)c1c2c2ccc(OC)cc2n1C,-5,-3,-2,1,·,-5,·,·
COc1ccc2c3c(n(C)c2c1)[C@H](CO)N(CC1CC1)CC31CCN(C(C)=O)CC1,·,3,·,·,·,·,·,·
CCOc1ccc(NC(=O)CCc2nnc3ccc(N4CCC(C)CC4)nn23)cc1,11,-20*,2,0,9,·,-1.4,·
O=C(C1CCC1)N1CC2(C1)[C@H](c1ccccc1)[C@@H](CO)N2CCC(F)(F)F,6,0,·,-2,·,·,·,·
Cn1c(=O)n(C)c2cc([N+](=O)[O-])c(N3CCN(C(=O)c4cccc(F)c4)CC3)cc21,11,-18*,13,-2,37,·,-12,?
C[C@@H]1CCCCO[C@@H](CN(C)Cc2ccc(C(F)(F)F)cc2)[C@H](C)CN([C@@H](C)CO)C(=O)c2cc(NC(=O)Nc3ccc(C(F)(F)F)cc3)ccc2O1,-5,-3,-8,·,37,3,·,·
Cc1ccc(C(=O)Nc2ccc3ncccc3c2)cc1,74*,-16*,66*,0,22,·,·,-12
Cc1cc(=O)oc(C)c1C(=O)Nc1ccc2ncccc2c1,·,·,·,·,11,2,·,·
O=C(NC1CCCC1)c1ccc([N+](=O)[O-])s1,6,-20*,-6,-2,18,·,-17,-3.9
CCC(=O)N1CC2(C1)[C@@H](c1ccccc1)[C@@H](CO)N2CCC(F)(F)F,9,2,3,-4,5,3,·,·
OCCC1CN(Cc2cnc(-c3ccc(Cl)cc3)nc2)CCN1C1CCCCC1 (centres undefined),0,-18*,0,0,-14,·,-2.9,-5.5
Cc1ccccc1NC(=O)c1ccccc1N(C)S(=O)(=O)c1ccccc1,-14,-19*,-10,2,10,-5,-21,?
Cc1ccccc1NCc1ccc([N+](=O)[O-])s1,6,-34*,15,3,15,-21,·,-6.7
COc1ccccc1NS(=O)(=O)c1ccc(-c2cnc(C3CC3)o2)cc1,-25,-14,·,-2,41,-27,·,·
c1ccc(-c2sc3ccccc3c2-c2ccc(OCCN3CCCCC3)cc2)cc1,-1,-17*,13,-2,-4,2,2.7,13
